Results taken from the supplement of paper PMC10849652.
The full data set covers some 8,800 targets. This sample favours those with a hit. About 0.5% of all pairs of compound and target were hits. Unmarked numbers belong to inactive results.

Experiments:
Experiment in all cases: log2 fold change, soluble protein after heating vs DMSO (PISA); higher = thermal stabilisation; K562 lysate, 10 uM; active = over 0.2 and 3.5 SD of the protein, either way, in both replicates (recomputed)
erlotinib = compound: C#Cc1cccc(Nc2ncnc3cc(OCCOC)c(OCCOC)cc23)c1 [erlotinib]
Method in brief: (§1)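 K562 pellets were dounce-homogenised in PBS pH 7.4 containing 1 mM MgCl2, and the crude extract, at 1 mg/mL protein, was exposed to 10 μM compound for 30 min. Aliquots were heated for 3 min across 48°C-58°C, pooled, brought to 0.5% NP-40 at 4°C and spun at 21,000xg for 90 min, with the supernatant taken as soluble protein. TMTpro 16plex LC-MS/MS with equalised channel sums quantified that protein. Values are log-two fold changes in thermal stability relative to solvent controls, taken from duplicates.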

[1] = compound: C/C(=N\NC(=O)C1=CC(=CC=C1)S(=O)(=O)N2CCOCC2)/C3=C(C=CC(=C3)Cl)O
Method in brief: as §1

[2] = compound: C1=CC(=CC=C1C2=NC3=C(N2)C=C(C=C3)C(=O)N)OC4=CC=C(C=C4)Cl
Method in brief: as §1

[3] = compound: C1=CC2=C(C=CC(=C2)/C=C\3/C(=O)NC(=NCC4=CC=CS4)S3)N=C1
Method in brief: as §1

[4] = compound: C1=CC2=NC=CN=C2C=C1/C=C/3\C(=O)NC(=O)S3
Method in brief: as §1

[5] = compound: C1=CC=C(C=C1)C2=NC(=C(N2)C3=CC=NC=C3)C4=CC(=C(C=C4)Cl)O
Method in brief: as §1

[6] = compound: C1=CC=C2C(=C1)C3=NNC4=CC=CC(=C43)C2=O
Method in brief: as §1

[7] = compound: C1CCN(C1)C(=O)NC2=CC=CC(=C2)NC3=NC=C(C(=N3)NCCC4=CN=CN4)Br
Method in brief: as §1

[8] = compound: C1CN(CCC1(CC2=CC=C(C=C2)Cl)N)C3=NC=NC4=C3C=CN4
Method in brief: as §1

IRAK-1-4 Inhibitor I = compound: C1COCCN1CCN2C3=CC=CC=C3N=C2NC(=O)C4=CC(=CC=C4)[N+](=O)[O-] [IRAK-1-4 Inhibitor I]
Method in brief: as §1

ibrutinib = compound: C=CC(=O)N1CCC[C@@H](n2nc(-c3ccc(Oc4ccccc4)cc3)c3c(N)ncnc32)C1 [ibrutinib]
Method in brief: as §1

[9] = compound: CC(=O)c1cnc2ccc(-c3cc(Cl)c(O)c(Cl)c3)nc2c1N[C@H]1CC[C@H](CN(C)C)CC1
Method in brief: as §1

ralimetinib = compound: CC(C)(C)Cn1c(N)nc2ccc(-c3[nH]c(C(C)(C)C)nc3-c3ccc(F)cc3)nc21 [ralimetinib]
Method in brief: as §1

[10] = compound: CC(C)(O)CC(=O)NCCn1ccc2ncnc(Nc3ccc(Oc4cccc(C(F)(F)F)c4)c(Cl)c3)c21
Method in brief: as §1

[11] = compound: CC(C)C1=C2N=C(C=C(N2N=C1)NCC3=CC=CC=C3)NCCCCCCN
Method in brief: as §1

[12] = compound: CC1=C(C(CC(=O)N1)C2=CC=C(C=C2)C(F)(F)F)C(=O)NC3=C(C=C4C(=C3)C=NN4)F
Method in brief: as §1

[13] = compound: CC1=C(C2=C(C=C1)C(=O)C3=CC=CC=C3N2CCCN)C
Method in brief: as §1

[14] = compound: CC1=C(C=C(C=C1)NC(=O)C2=CC(=CC=C2)C(C)(C)C#N)NC3=CC4=C(C=C3)N=CN(C4=O)C
Method in brief: as §1

[15] = compound: CC1=C(C=C(C=C1)NC(=O)C2=CC(=CC=C2)N(C)C)NC(=O)C3=CC=C(C=C3)O
Method in brief: as §1

[16] = compound: CC1=CC=C(C=C1)SC2=C3C=C(SC3=CN=C2)C(=O)N
Method in brief: as §1

Sequence of UniProt Q5TEJ8 (Q5TEJ8 whole entry, looked up): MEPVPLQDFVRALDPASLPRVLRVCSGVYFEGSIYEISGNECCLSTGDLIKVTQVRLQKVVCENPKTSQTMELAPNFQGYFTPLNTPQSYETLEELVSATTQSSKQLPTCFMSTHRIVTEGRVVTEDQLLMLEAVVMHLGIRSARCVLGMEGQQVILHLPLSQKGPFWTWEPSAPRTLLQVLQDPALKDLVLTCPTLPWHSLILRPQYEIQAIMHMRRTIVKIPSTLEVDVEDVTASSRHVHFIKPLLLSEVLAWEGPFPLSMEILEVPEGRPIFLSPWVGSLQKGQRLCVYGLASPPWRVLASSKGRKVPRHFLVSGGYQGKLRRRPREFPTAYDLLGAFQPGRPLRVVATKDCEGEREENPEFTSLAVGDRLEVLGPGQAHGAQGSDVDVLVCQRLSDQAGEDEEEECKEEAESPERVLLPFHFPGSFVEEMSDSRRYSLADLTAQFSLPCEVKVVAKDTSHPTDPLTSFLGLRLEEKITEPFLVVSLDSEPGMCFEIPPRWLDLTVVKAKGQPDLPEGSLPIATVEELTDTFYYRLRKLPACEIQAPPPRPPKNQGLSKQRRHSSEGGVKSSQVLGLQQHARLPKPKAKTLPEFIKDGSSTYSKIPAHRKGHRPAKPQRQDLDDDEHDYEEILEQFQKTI
Sequence of UniProt Q9NX07 (Q9NX07 whole entry, looked up): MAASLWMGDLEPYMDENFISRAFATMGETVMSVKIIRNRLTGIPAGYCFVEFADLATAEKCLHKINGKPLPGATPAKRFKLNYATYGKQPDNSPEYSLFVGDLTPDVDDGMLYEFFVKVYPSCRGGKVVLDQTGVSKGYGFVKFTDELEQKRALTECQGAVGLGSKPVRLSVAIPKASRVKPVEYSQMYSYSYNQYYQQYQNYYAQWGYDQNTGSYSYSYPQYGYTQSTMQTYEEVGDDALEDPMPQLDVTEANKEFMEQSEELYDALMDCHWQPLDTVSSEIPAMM
Sequence of UniProt O95857 (O95857 whole entry, looked up): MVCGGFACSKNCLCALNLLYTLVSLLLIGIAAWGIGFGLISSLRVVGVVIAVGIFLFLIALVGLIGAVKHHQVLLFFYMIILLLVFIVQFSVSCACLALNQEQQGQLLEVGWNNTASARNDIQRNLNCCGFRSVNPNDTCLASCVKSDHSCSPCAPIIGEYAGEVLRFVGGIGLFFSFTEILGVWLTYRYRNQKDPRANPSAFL
Sequence of UniProt Q8WUH2 (Q8WUH2 whole entry, looked up): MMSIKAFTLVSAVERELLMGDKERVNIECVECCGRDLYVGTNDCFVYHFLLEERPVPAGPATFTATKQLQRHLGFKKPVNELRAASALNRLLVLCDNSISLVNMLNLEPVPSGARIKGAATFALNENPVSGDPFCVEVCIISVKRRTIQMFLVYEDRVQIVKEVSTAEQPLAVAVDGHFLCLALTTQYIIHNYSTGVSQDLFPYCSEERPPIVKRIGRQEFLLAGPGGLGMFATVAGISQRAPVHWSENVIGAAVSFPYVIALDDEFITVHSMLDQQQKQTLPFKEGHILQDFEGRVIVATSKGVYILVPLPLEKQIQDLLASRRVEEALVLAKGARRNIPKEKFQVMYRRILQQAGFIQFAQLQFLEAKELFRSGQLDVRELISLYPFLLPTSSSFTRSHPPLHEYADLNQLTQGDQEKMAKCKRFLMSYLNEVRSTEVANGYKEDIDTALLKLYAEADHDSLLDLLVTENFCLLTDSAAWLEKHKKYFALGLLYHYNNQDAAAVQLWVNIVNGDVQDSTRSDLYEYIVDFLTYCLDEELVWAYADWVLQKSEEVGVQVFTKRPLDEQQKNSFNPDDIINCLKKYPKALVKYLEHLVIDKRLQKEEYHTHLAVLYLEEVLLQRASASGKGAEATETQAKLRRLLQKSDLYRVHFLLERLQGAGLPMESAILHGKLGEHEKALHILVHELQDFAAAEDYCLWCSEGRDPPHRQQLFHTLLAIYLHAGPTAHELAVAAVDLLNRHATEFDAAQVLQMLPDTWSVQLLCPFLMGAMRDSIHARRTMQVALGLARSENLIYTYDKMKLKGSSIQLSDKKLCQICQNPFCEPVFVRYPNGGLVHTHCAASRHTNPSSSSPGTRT
Sequence of UniProt Q8NBN3 (Q8NBN3 whole entry, looked up): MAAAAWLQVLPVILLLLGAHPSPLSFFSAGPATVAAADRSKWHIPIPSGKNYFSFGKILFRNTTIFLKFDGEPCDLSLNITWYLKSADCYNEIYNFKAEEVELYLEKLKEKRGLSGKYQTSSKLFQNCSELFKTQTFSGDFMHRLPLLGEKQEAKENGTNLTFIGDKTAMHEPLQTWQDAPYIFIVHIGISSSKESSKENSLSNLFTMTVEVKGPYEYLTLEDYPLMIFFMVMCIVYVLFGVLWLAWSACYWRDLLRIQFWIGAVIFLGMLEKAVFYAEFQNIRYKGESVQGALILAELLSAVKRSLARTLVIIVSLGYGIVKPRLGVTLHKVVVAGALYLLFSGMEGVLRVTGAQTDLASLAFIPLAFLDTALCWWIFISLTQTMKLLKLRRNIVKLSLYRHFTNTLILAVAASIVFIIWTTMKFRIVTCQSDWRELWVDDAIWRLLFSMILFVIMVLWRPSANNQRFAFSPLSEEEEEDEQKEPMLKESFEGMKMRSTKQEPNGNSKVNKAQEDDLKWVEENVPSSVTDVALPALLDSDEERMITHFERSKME
Sequence of UniProt O94842 (O94842 whole entry, looked up): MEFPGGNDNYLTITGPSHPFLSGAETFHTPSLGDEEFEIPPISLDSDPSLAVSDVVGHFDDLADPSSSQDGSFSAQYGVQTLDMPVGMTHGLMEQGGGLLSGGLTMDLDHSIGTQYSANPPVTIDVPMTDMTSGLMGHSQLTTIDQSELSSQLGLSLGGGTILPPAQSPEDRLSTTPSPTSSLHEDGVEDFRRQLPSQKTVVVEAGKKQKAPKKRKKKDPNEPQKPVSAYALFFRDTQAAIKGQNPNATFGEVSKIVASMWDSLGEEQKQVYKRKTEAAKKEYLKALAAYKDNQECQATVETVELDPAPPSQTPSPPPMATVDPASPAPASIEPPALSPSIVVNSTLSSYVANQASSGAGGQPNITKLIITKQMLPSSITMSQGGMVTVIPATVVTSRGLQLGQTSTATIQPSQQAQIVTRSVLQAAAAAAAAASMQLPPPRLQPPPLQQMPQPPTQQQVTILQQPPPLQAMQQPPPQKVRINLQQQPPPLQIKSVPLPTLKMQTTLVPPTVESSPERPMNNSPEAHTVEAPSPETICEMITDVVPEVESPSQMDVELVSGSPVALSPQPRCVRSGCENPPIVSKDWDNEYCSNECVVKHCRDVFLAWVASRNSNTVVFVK
Sequence of UniProt Q5TAX3 (Q5TAX3 whole entry, looked up): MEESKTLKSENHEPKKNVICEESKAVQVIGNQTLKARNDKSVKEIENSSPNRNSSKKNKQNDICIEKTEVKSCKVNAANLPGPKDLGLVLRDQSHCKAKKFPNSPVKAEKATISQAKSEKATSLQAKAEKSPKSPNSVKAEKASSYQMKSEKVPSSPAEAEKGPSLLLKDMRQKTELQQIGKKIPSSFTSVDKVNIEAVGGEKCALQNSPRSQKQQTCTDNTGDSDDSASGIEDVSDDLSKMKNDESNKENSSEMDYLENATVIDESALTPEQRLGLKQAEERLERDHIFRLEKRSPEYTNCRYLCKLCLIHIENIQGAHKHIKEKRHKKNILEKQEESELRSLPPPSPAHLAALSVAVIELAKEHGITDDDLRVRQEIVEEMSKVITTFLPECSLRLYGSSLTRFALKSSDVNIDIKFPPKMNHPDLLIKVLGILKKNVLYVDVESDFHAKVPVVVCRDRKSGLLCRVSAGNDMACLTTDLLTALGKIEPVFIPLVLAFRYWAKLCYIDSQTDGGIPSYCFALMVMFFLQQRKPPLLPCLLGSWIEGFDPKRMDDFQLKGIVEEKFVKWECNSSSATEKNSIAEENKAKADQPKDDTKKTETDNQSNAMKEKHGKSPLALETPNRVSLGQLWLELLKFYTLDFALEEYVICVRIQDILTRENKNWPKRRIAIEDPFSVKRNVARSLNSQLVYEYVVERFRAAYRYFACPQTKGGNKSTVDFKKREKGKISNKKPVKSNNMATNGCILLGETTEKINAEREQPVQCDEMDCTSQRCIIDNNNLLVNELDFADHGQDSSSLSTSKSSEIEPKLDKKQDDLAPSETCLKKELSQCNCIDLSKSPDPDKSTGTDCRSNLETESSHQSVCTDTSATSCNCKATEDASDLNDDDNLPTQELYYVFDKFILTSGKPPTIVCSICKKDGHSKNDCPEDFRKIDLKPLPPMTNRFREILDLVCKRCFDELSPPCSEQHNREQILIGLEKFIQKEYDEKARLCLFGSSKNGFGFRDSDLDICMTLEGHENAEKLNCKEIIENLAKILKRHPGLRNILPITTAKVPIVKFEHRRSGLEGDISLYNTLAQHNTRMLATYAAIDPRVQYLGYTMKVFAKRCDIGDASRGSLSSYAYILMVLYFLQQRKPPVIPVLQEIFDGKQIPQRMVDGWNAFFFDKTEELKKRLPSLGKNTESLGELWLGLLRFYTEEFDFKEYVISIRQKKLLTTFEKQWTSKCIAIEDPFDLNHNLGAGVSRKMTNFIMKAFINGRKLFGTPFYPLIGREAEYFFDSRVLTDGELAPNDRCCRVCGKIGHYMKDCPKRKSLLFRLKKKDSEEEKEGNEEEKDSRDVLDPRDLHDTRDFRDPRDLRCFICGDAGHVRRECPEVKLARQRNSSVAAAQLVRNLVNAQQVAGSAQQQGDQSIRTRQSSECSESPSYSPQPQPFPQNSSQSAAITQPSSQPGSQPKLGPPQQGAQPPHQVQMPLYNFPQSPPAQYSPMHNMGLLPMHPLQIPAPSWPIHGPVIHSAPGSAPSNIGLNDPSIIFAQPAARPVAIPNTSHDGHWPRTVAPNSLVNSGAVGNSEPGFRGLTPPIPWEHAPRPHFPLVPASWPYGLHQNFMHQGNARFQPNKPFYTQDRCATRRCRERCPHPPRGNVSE
Sequence of UniProt Q5BVD1 (Q5BVD1 whole entry, looked up): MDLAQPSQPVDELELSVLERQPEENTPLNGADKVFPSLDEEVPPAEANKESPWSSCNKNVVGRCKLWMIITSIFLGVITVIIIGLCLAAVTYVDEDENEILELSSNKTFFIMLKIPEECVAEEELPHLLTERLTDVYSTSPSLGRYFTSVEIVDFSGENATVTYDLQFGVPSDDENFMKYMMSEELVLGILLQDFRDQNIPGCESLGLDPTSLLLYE

| Target | log2 fold change (erlotinib) | log2 fold change [1] | log2 fold change [2] | log2 fold change [3] | log2 fold change [4] | log2 fold change [5] | log2 fold change [6] | log2 fold change [7] | log2 fold change [8] | log2 fold change (IRAK-1-4 Inhibitor I) | log2 fold change (ibrutinib) | log2 fold change [9] | log2 fold change (ralimetinib) | log2 fold change [10] | log2 fold change [11] | log2 fold change [12] | log2 fold change [13] | log2 fold change [14] | log2 fold change [15] | log2 fold change [16] |
| --- | --- | --- | --- | --- | --- | --- | --- | --- | --- | --- | --- | --- | --- | --- | --- | --- | --- | --- | --- | --- |
| UBR3 isoform 4 (UniProt Q6ZT12) | 0.016 | 0.044 | 0.016 | 0.027 | 0.005 | 0.005 | -0.07 | -0.063 | 0.032 | -0.007 | -0.002 | -0.023 | 0.107 | -0.009 | 0.005 | 0.006 | -0.055 | -0.016 | 0.013 | 0.021 |
| UBAP2 (UniProt Q5T6F2) | -0.02 | -0.02 | 0.032 | 0.01 | 0.022 | -0.159 | 0.016 | -0.009 | 0.001 | 0.016 | 0.014 | 0.009 | -0.044 | -0.067 | 0.008 | 0.03 | 0.006 | -0.474 (active) | -0.026 | -0.019 |
| TUT4 (UniProt Q5TAX3) | -0.009 | -0.048 | -0.014 | -0.062 | -0.054 | -0.004 | -0.021 | -0.029 | 0.019 | 0.023 | 0.024 | -0.013 | 0.006 | -0.07 | 0.023 | -0.003 | -0.045 | -0.165 | -0.007 | 0.041 |
| TMEM164 (UniProt Q5U3C3) | 0.067 | -0.141 | -0.009 | -0.093 | 0.104 | -0.056 | -0.211 | -0.057 | 0.153 | 0.094 | 0.053 | -0.066 | -0.171 | -0.252 | -0.035 | -0.184 | -0.153 | 0.255 | 0.027 | -0.061 |
| TOX4 (UniProt O94842) | -0.016 | -0.025 | 0.049 | 0.037 | -0.052 | 0.04 | -0.003 | -0.014 | 0.053 | -0.025 | -0.009 | 0.054 | 0.009 | -0.034 | -0.008 | 0.024 | -0.002 | 0.033 | 0.023 | 0.006 |
| TTMP isoform 3 (UniProt Q5BVD1) | 0.121 | -0.173 | -0.023 | -0.106 | -0.026 | -0.026 | -0.08 | -0.05 | 0.086 | 0.193 | 0.09 | 0 | -0.034 | -0.22 | -0.038 | -0.091 | -0.02 | 0.296 | -0.004 | -0.099 |
| TUBB2A (UniProt Q13885) | 0.008 | 0.04 | 0.004 | -0.021 | -0.028 | -0.008 | -0.03 | 0.014 | 0.026 | 0.019 | 0.005 | 0.014 | 0.032 | -0.005 | 0.027 | 0.02 | 0.001 | -0.011 | 0.032 | 0.001 |
| UBE4A isoform 2 (UniProt Q14139) | 0.031 | 0.091 | 0.023 | 0.013 | -0.023 | -0.021 | -0.082 | -0.028 | 0.035 | 0.004 | -0.025 | 0.018 | 0.038 | -0.038 | -0.023 | 0.03 | 0.019 | -0.009 | 0.034 | -0.009 |
| TMOD1 (UniProt P28289) | 0.002 | -0.091 | 0.018 | 0.018 | -0.001 | 0.003 | 0.013 | -0.005 | -0.002 | 0.012 | 0.002 | 0.007 | -0.015 | -0.02 | 0 | -0.004 | 0.006 | 0 | 0.016 | -0.019 |
| TGFBRAP1 (UniProt Q8WUH2) | 0.015 | 0.057 | -0.016 | -0.002 | -0.018 | -0.02 | -0.056 | 0.023 | 0.006 | -0.026 | 0.002 | 0.022 | 0.011 | 0.025 | -0.014 | 0.007 | 0.015 | -0.005 | 0.009 | -0.012 |
| THEMIS2 (UniProt Q5TEJ8) | -0.035 | 0.006 | 0.004 | 0.036 | 0.031 | -0.041 | -0.024 | -0.02 | 0.042 | 0.031 | 0.029 | -0.038 | 0.059 | -0.037 | -0.009 | 0.029 | -0.051 | -0.023 | -0.042 | 0.126 |
| TBL3 (UniProt Q12788) | 0.082 | -0.001 | -0.071 | 0.037 | 0.012 | 0.017 | 0.043 | 0.074 | -0.016 | 0.01 | -0.006 | -0.016 | 0.027 | 0.001 | 0.026 | 0.013 | -0.017 | 0.027 | 0.046 | 0.008 |
| TDRKH (UniProt Q9Y2W6) | -0.067 | 0.023 | -0.017 | -0.018 | -0.065 | 0.02 | -0.086 | -0.011 | -0.022 | 0.047 | -0.028 | -0.023 | 0.033 | -0.027 | -0.02 | 0.003 | -0.008 | -0.006 | -0.005 | -0.035 |
| TSPAN13 (UniProt O95857) | 0.002 | 0.053 | 0.06 | 0.003 | -0.002 | 0.008 | -0.167 | 0.202 | -0.053 | -0.051 | 0.018 | -0.001 | -0.048 | -0.044 | -0.083 | 0.102 | 0.036 | 0.088 | 0 | -0.043 |
| TRNAU1AP (UniProt Q9NX07) | 0.019 | 0.083 | -0.037 | 0.114 | 0.038 | -0.028 | -0.31 | -0.071 | 0.015 | -0.005 | -0.013 | -0.212 | 0.07 | -0.045 | 0.039 | -0.008 | 0.02 | -0.035 | 0.034 | 0.021 |
| TMEM87A (UniProt Q8NBN3) | -0.015 | -0.021 | 0.01 | 0.037 | -0.02 | -0.02 | -0.027 | 0.031 | -0.004 | -0.028 | -0.002 | 0.019 | -0.031 | -0.035 | -0.075 | -0.017 | -0.02 | 0.016 | 0.004 | -0.02 |
